Consider 100 compounds from PubChem BioAssay AID651593 (National Center for Advancing Translational Sciences (NCATS), 2012).

Several values for one entry are separate records, joined by “and”; a condition that tells them apart may be missing. Identical values can stand only once. The whole screen tested about 1,100 compounds, of which about 860 (78%) were called active. Another 19% or so got no clear call; they are omitted. The call rests on the fitted dose curve; in most records, active means well fitted activation curve with a large enough effect; inconclusive means small, poorly fitted or top-dose-only effect; inactive means flat fitted curve, though single readings scatter. So high a share suggests a set chosen from earlier hits. The list shows a part of the results.
Potency means the concentration at half of the fitted maximal effect.

This test in a line: qHTS of Nrf2 Activators: Hit Validation in Primary Assay. Further: nearly all actives have a fitted effect of over 70% in size. On activation: 0% is about no effect. The settings on record: Nrf2/ARE reporter cell assay; Potency: activation; series mostly up to 46.1 µM; activation: at the top concentration. In outline:
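Luminescence from Steady-Glo lysis reagent, read after 30 min, reported ARE-luciferase activity in AREc32_fluc stable cells. Compounds were tested at several concentrations, incubated 24 h at 37 °C with 5% CO2 following overnight seeding.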
Turning to `Cc1cc(CNC(=O)c2cccc([N+](=O)[O-])c2)c2ccccc2n1`, the “activation” value was 20.2% (inactive).

`Cc1cc(N/N=C/c2c(O)ccc3ccccc23)nc(-c2ccccc2O)n1`: the “activation” value was 12.2% (inactive). With `CSc1nsc(SC)c1NC(=O)Nc1ccccn1`, the Potency is 5.17 µM (active). Still for that read-out and setting: under `Fc1cccc(Cc2c(-c3ccco3)nc3ccc(Br)cn23)c1` stands 20.6 µM (active); under `O=C(CN1CCS(=O)(=O)CC1)N/N=C/c1cccc(C(F)(F)F)c1`, 2.31 µM (active). The same measure, in the same setting: in the case of `Cc1ccc(S(=O)(=O)CCSC(=N)N)cc1` it was 18.4 µM (active). On the same count and under the same terms, under `CCn1c(NC(=O)c2cccs2)nc2ccccc21` stands 5.17 µM (active).

For the compound `O=C(CNC(=S)NC(=O)c1ccccc1Br)c1ccccc1`, the “activation” value was 27.2% (inactive).

With `Cn1c(=O)c2nc(NCc3ccccc3)sc2n(C)c1=O`, the Potency was 1.46 µM (active).

As to `N/C(=N\OC(=O)c1cccc2ccccc12)c1cccnc1`, the “activation” value was 5.33% (inactive). `O=c1oc2ccccc2cc1-c1csc(Nc2ccc(O)cc2)n1`: the Potency was 4.61 µM (active). As for `Cc1nc2ccccc2c(=O)n1NCc1cc(Br)cs1`, the Potency is 2.59 µM (active). As for `NC(=O)c1ccsc1NC(=O)COC(=O)[C@@H]1CCCN1C(=O)c1cccs1`, the Potency is 6.51 µM (active). Consider `Cc1cc(C)c(C#N)c(OCC(=O)c2ccc(Br)cc2)n1`, for which the Potency was 4.61 µM (active).

On to `COc1ccccc1NC(=O)/C(C#N)=C/c1cccn1C`, for which the Potency was 20.6 µM (active).

For `Cc1cccc(NC(=O)C2CC(=O)N/C(=N/N=C/c3ccco3)S2)c1` (stereo not given), the Potency is 2.06 µM (active).

Regarding `Oc1ccccc1-n1nc2ccc3nonc3c2n1`, the Potency is 11.6 µM (active). As for `c1ccc(N/N=C2\CCCc3ccccc32)nc1`, the Potency is 14.6 µM (active). Same read-out and setting: under `O=C(Nc1cccc([N+](=O)[O-])c1)Nc1cccs1` stands 18.4 µM (active).

As for `CC(=O)N1CCc2c(sc(NC(=O)CCS(=O)(=O)c3ccccc3)c2C#N)C1`, the Potency was 18.4 µM (active).

As to `O=[N+]([O-])c1ccccc1C=CC=NN=Cc1ccccc1O`, the Potency was 3.26 µM (active). Same read-out and setting: in the case of `C/C(=N\NC(=O)c1cccc(Br)c1)c1ccccn1` it was 4.61 µM (active); in that of `COc1ccc(OC)c(/C=C2\SC(=S)N(Cc3cccnc3)C2=O)c1`, 5.17 µM (active); in that of `O=c1c(-c2ccco2)[n+]([O-])c2ccccc2n1OCc1ccccc1`, 5.17 µM (active). On the same count and under the same terms, in the case of `CSc1nc2sc3c(c2c(=O)n1C)CCC(C)C3` (stereo not given) it was 18.4 µM (active).

For `COC(=O)c1cc(=O)nc(NN=Cc2ccco2)s1`, the Potency is 0.58 µM (active). `Cc1ccc([N+](=O)[O-])cc1NC(=S)NC(=O)c1ccco1`: the Potency is 4.11 µM (active).

Regarding `O=C(NC1CCCCC1)N(c1ccccc1)c1nnc(-c2cccc([N+](=O)[O-])c2)s1`, the Potency was 7.31 µM (active). On the same count and under the same terms, under `CN(C)c1oc(/C=C/c2ccccc2)nc1C#N` stands 3.26 µM (active).

Take `CCCCC1C(=O)N(c2ccccc2)N(c2ccc(O)cc2)C1=O` (stereo not given): the “activation” value is 4.73% (inactive). For `C/C(=N\Nc1ccc(F)cc1F)c1ccc(Br)s1`, the Potency was 16.4 µM (active). Same read-out and setting: in the case of `O=C(Nc1nc2c(ccc3ccccc32)s1)c1ccco1` it was 1.16 µM (active). Consider `c1cc2c3c(cccc3c1)NN=N2`, for which the Potency was 20.6 µM (active). `COC(=O)C1=C(C)N(c2ccc(Br)cc2)C(=O)/C1=C\c1ccco1`: the Potency is 18.4 µM (active). On the same count and under the same terms, in the case of `Cn1c(/C(C#N)=C(\O)c2cc(Cl)sc2Cl)nc2ccccc21` it was 2.31 µM (active). Same read-out and setting: in the case of `CCOc1cc2ccccc2cc1C(=O)Nc1ccccn1` it was 3.66 µM (active); in that of `CN1CCN(C(=O)CCN2C(=O)/C(=C/c3cccc(Br)c3)SC2=S)CC1`, 5.17 µM (active). On the same count and under the same terms, under `O=C(c1ccc(S(=O)(=O)Cc2ccccc2Cl)c([N+](=O)[O-])c1)N1CCOCC1` stands 18.4 µM (active). For the compound `O=C(/C=C/c1ccco1)Nc1cccnc1Cl`, the Potency was 1.46 µM (active). The same measure, in the same setting: in the case of `CCc1nc(N)c(C#N)c(-c2ccco2)c1C` it was 1.64 µM (active). With `N#Cc1c(-c2ccco2)cc(-c2ccccn2)nc1N`, the Potency was 2.31 µM (active).

Regarding `O=C(/C(C=Nc1ccc(F)cc1)=C(/O)c1ccco1)C(F)(F)F`, the Potency was 20.6 µM (active). Still for that read-out and setting: in the case of `O=C(CSc1nccc(-c2cccs2)n1)Nc1cccc(Cl)c1` it was 2.06 µM (active); in that of `O=c1cc(-c2ccccc2Cl)oc2c(Br)ccc(O)c12`, 6.51 µM (active); in that of `c1ccc(N2CC3CCc4ccccc4C3=N2)cc1` (stereo not given), 5.8 µM (active). With `COc1ccc(O)c(-c2cc(-c3ccccc3Cl)[nH]n2)c1`, the Potency is 2.91 µM (active).

Consider `Cn1c(SCC(=O)N/N=C/C=C\c2ccccc2[N+](=O)[O-])nc2ccccc21`, for which the Potency was 0.366 µM (active). On the same count and under the same terms, in the case of `CCOC(=O)c1ccccc1N/C=C/C(=O)c1ccccc1` it was 3.26 µM (active); in that of `O=C1S/C(=C\C=C\c2ccco2)C(=O)N1c1ccccc1`, 5.8 µM (active); in that of `O=C(Cn1cnc2ccccc21)N/N=C/C(Br)=C/c1ccccc1`, 20.6 µM (active). Same read-out and setting: in the case of `O=c1[nH]c(O)c(/C=C2\C=Nc3ccc(Br)cc32)[nH]1` it was 8.2 µM (active); in that of `N#Cc1sc2nc(-c3ccccc3)cc(C(F)(F)F)c2c1N`, 2.59 µM (active); in that of `O=C(CSc1cccc[n+]1[O-])Nc1cc([N+](=O)[O-])ccc1Cl`, 20.6 µM (active). Still for that read-out and setting: under `CN1CCN(CCCNC(=O)c2cc3c(=O)n(C)c4ccccc4c3s2)CC1` stands 8.2 µM (active).

For the compound `O=c1cc(COc2ccccc2[N+](=O)[O-])nc2sccn12`, the Potency is 9.2 µM (active). Still for that read-out and setting: under `Cc1cc(NC(=O)Nc2cc(Cl)sc2Cl)no1` stands 4.11 µM (active); under `O=C(Nc1ccccn1)c1ccc(Cl)c([N+](=O)[O-])c1`, 18.4 µM (active); under `Nc1ccccc1C=C1Cc2ccccc2C1=O`, 3.66 µM (active).

Regarding `C=CCn1c(SCC(C)=O)nc2scc(-c3ccco3)c2c1=O`, the Potency was 0.731 µM (active). As for `CCCc1cc(C(N)=O)c(NC(=O)c2ccco2)s1`, the Potency was 4.61 µM (active).

Turning to `O=c1cc(-c2ccccc2)oc2ccc(Cl)cc12`, the Potency was 3.26 µM (active). The same measure, in the same setting: in the case of `Clc1cccc(Cc2c(-c3ccccc3)nc3c4ccccc4ccn23)c1` it was 11.6 µM (active); in that of `Cc1ccc(S(=O)(=O)c2nc(S(C)(=O)=O)sc2N2CCN(C)CC2)cc1`, 5.17 µM (active); in that of `CC1(C)C2C/C(=N\O)C(C)(/[N+]([O-])=C/c3cccc([N+](=O)[O-])c3)CC21` (stereo not given), 20.6 µM (active). Consider `COC(=O)c1sccc1NC(=O)c1ccc(Br)s1`, for which the Potency was 7.31 µM (active). For the compound `COc1cc(OC)c(NC(=O)c2ccco2)cc1Cl`, the Potency was 13 µM (active). On the same count and under the same terms, in the case of `O=C(CSc1ncnc2c1oc1ccccc12)NCc1ccco1` it was 13 µM (active). Same read-out and setting: in the case of `O=C(CCS(=O)(=O)c1ccccc1)Nc1nc2ccc(F)cc2s1` it was 18.4 µM (active); in that of `O=C(Nc1ccccc1)c1cc([N+](=O)[O-])ccc1Cl`, 1.46 µM (active). On the same count and under the same terms, in the case of `Cn1c(NC(=O)/C=C/c2ccccc2)cc(=O)n(C)c1=O` it was 20.6 µM (active); in that of `O=c1[nH]c(/C=C/c2ccccc2[N+](=O)[O-])nc2ccccc12`, 0.411 µM (active).

Turning to `Cc1ccc([N+](=O)[O-])c(OCc2ncc(Cl)n2C)c1`, the Potency is 18.4 µM (active). The same measure, in the same setting: under `O=C(Nc1nnc(-c2cccs2)s1)c1cccc(F)c1` stands 2.31 µM (active); under `COc1ccc(Cl)cc1NC(=O)CSc1c2c(nc3ccccc13)CCC2`, 18.4 µM (active).

For the compound `COc1cc(/C=N/Nc2ccccn2)cc(OC)c1O`, the Potency is 5.8 µM (active). The same measure, in the same setting: under `Clc1ccccc1NN=Cc1ccccn1` stands 5.8 µM (active); under `O=C(Nc1ccccn1)Nc1ccccc1[N+](=O)[O-]`, 4.11 µM (active). On the same count and under the same terms, under `COc1ccc(NC(=O)c2cc(-c3cccs3)on2)c(OC)c1` stands 1.3 µM (active); under `c1ccc(-c2nnc(-c3ccccc3)o2)cc1`, 6.51 µM (active); under `CC(=O)NCCNc1nc2cc(-c3cscc3C)sc2c(=O)n1C`, 1.3 µM (active). On to `Cc1cc(C)cc(NC(=O)/C=C/c2ccc([N+](=O)[O-])s2)c1`, for which the Potency is 2.31 µM (active). With `O=C(Nc1ccc(Cl)cn1)c1cnn2cccnc12`, the Potency is 5.17 µM (active).

With `Cc1ccc(S(=O)(=O)c2nc(S(C)(=O)=O)sc2N2CCCCC2C)cc1` (stereo not given), the Potency was 2.06 µM (active). As to `C[n+]1c2n(c3ccccc31)N=C(c1ccccc1)CS2`, the Potency is 2.91 µM (active). As for `Oc1ccc(Br)cc1-c1cc(-c2ccco2)[nH]n1`, the Potency was 3.66 µM (active).

For the compound `Cc1cc(C)c2c(N)c(C(=O)c3ccc(Br)cc3)oc2n1`, the Potency was 4.11 µM (active).

On to `COc1cccc(C(=O)Oc2ccccc2/C=C\C(=O)c2cc3ccccc3o2)c1`, for which the Potency was 3.66 µM (active). Same read-out and setting: in the case of `c1ccc(CNc2nc(NCc3ccco3)nc(N3CCOCC3)n2)cc1` it was 5.17 µM (active).

For `COc1cccc(NC(=O)c2nn(C)cc2Br)c1`, the Potency was 16.4 µM (active). In the case of `N#C/C(=C(/O)c1ccco1)c1nc2ccccc2s1`, the Potency is 1.64 µM (active) and 2.06 µM (active). On the same count and under the same terms, in the case of `COc1ccc(S(=O)(=O)N2CCN(C(=O)c3ccc([N+](=O)[O-])o3)CC2)cc1` it was 5.8 µM (active); in that of `CC(C)N(C(=O)COC(=O)c1ccccc1C(=O)c1ccc(Cl)c([N+](=O)[O-])c1)C(C)C`, 18.4 µM (active); in that of `O=C(Nc1ccc2c(c1)C(=O)NC2=O)c1ccccc1`, 20.6 µM (active). On the same count and under the same terms, under `Oc1ccccc1-c1csc(-c2ccccc2)n1` stands 7.31 µM (active). Same read-out and setting: in the case of `Brc1ccc(-c2csc(N/N=C/c3ccco3)n2)cc1` it was 2.91 µM (active).

Consider `COc1cc(/C=C/c2ccc3cccc(O)c3n2)cc(OC)c1OC`, for which the “activation” value is 25.9% (inactive). Take `Clc1ccc(C=Cc2ccccn2)c(Cl)c1`: the Potency is 3.66 µM (active). Still for that read-out and setting: in the case of `O=C(Nc1cccc(F)c1)c1cc(-c2ccco2)nc2ccccc12` it was 2.06 µM (active). Take `CCN(CC)c1ccc2c(c1)oc(=O)c1c(Cl)cc(=O)oc12`: the “activation” value was 3.61% (inactive).

Consider `Cc1ccc(S(=O)(=O)/N=C(/NNC(=O)c2cccc(Cl)c2)c2ccccc2)cc1`, for which the Potency was 18.4 µM (active).
